Measured values reported in PubChem BioAssay (NCI).
Compounds without any hit were thinned out: in the full panel of roughly 83,000, 20% have a hit.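 Percent growth is the endpoint: 0 to 100 indicates growth inhibition (40 means 60% inhibition), 0 means no net growth, and negative values indicate cell death.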 Active and inactive are the calls of the source. How the source made its calls: active means growth percent below 10; inactive means the rest.

Assays:
Assay in all cases: NCI-60 one-dose screen, 48 h (100 = growth as untreated, 0 = no growth, -100 = all killed)
HCT-15 colon = conditions: 10 µM unless noted
HT29 colon = conditions: 10 µM unless noted
SNB-75 CNS = conditions: 10 µM unless noted
SNB-19 CNS = conditions: 10 µM unless noted
U251 CNS = conditions: 10 µM unless noted
PC-3 prostate = conditions: 10 µM unless noted
SK-MEL-5 melanoma = conditions: 10 µM unless noted
UACC-62 melanoma = conditions: 10 µM unless noted
LOX IMVI melanoma = conditions: 10 µM
SK-MEL-28 melanoma = conditions: 10 µM unless noted
SK-MEL-2 melanoma = conditions: 10 µM unless noted
EKVX NSCLC = conditions: 10 µM unless noted
SN12C renal = conditions: 10 µM unless noted
UO-31 renal = conditions: 10 µM unless noted
TK-10 renal = conditions: 10 µM unless noted
ACHN renal = conditions: 10 µM unless noted
CAKI-1 renal = conditions: 10 µM unless noted
A498 renal = conditions: 10 µM unless noted
CCRF-CEM leukemia = conditions: 10 µM unless noted
MOLT-4 leukemia = conditions: 10 µM unless noted

Measured: growth

COC(OC)C1=C(C)OC(N)=C(C#N)C12C(=O)Nc1ccccc12 (stereo not given)
inactive: HCT-15 colon 94.6% | HT29 colon 102% | SNB-75 CNS 103% | SNB-19 CNS 97% | U251 CNS 99.4% | PC-3 prostate 92.8% | SK-MEL-5 melanoma 92.4% | UACC-62 melanoma 81.1% | LOX IMVI melanoma 28.4% | SK-MEL-28 melanoma 85% | SK-MEL-2 melanoma 96.2% | EKVX NSCLC 99.7% | SN12C renal 93.3% | UO-31 renal 70.3% | TK-10 renal 161% | ACHN renal 84.9% | CAKI-1 renal 108% | A498 renal 125% | CCRF-CEM leukemia 54.6% | MOLT-4 leukemia 95.9%

Cc1ccc(NC(=O)CN2CCN(c3ncnc4c3cnn4-c3ccccc3)CC2)cc1
inactive: HCT-15 colon 50.3% | HT29 colon 93.8% | SNB-75 CNS 103% | SNB-19 CNS 85.9% | U251 CNS 86.5% | PC-3 prostate 65.5% | SK-MEL-5 melanoma 77.6% | UACC-62 melanoma 69.3% | LOX IMVI melanoma 23.3% | SK-MEL-28 melanoma 86.5% | SK-MEL-2 melanoma 87.8% | EKVX NSCLC 81% | SN12C renal 74.6% | UO-31 renal 63% | TK-10 renal 152% | CAKI-1 renal 77.8% | A498 renal 104% | CCRF-CEM leukemia 78.4% | MOLT-4 leukemia 68.1%
active: ACHN renal -32.7%

CCOC(=O)/C=C/c1cccc2c1C(=O)NC(C)(c1cc3cc(Br)ccc3oc1=O)N2 (stereo not given)
active: SK-MEL-2 melanoma 5.72%
inactive: HCT-15 colon 26.4% | HT29 colon 43.5% | SNB-75 CNS 38.3% | SNB-19 CNS 48.7% | U251 CNS 47.1% | PC-3 prostate 25.4% | SK-MEL-5 melanoma 48.2% | UACC-62 melanoma 31.4% | LOX IMVI melanoma 44.3% | SK-MEL-28 melanoma 58.1% | EKVX NSCLC 43.8% | SN12C renal 53.3% | UO-31 renal 19.8% | TK-10 renal 58.4% | ACHN renal 28.1% | CAKI-1 renal 20.2% | A498 renal 59.8% | CCRF-CEM leukemia 36.8% | MOLT-4 leukemia 30.4%

O=C(CN1C(=O)/C(=C/c2ccccc2F)SC1=S)N1CCOCC1
inactive: HCT-15 colon 29.4% | HT29 colon 87.1% | SNB-75 CNS 106% | SNB-19 CNS 91% | U251 CNS 91.8% | PC-3 prostate 95.1% | SK-MEL-5 melanoma 93.9% | UACC-62 melanoma 76.2% | LOX IMVI melanoma 38% | SK-MEL-28 melanoma 86.4% | SK-MEL-2 melanoma 99.1% | EKVX NSCLC 95.9% | SN12C renal 72.6% | UO-31 renal 58.5% | TK-10 renal 97.8% | ACHN renal 50.3% | CAKI-1 renal 85.5% | A498 renal 129% | CCRF-CEM leukemia 41.9% | MOLT-4 leukemia 77.7%

Cn1cc(-c2cc(N)n3nc(-c4cn(C)c5ccccc45)cc3n2)c2cc(Cl)ccc21
active: HCT-15 colon -78.3% | HT29 colon -67.2% | SNB-75 CNS -44% | SNB-19 CNS -0.728% | U251 CNS -74.5% | PC-3 prostate -38.1% | SK-MEL-5 melanoma -67% | UACC-62 melanoma -56.2% | LOX IMVI melanoma -86.5% | SK-MEL-28 melanoma -86.7% | SK-MEL-2 melanoma -87.4% | EKVX NSCLC -31% | SN12C renal -53.9% | UO-31 renal -88.5% | TK-10 renal -42.9% | ACHN renal -28.2% | CAKI-1 renal -82.5% | A498 renal -24.8% | CCRF-CEM leukemia -5.76% | MOLT-4 leukemia -6.02%

CN(C)c1nc(NCCNS(=O)(=O)c2ccc(C3=Nc4c(N)nc(N)nc4NC(c4ccc(Cl)cc4)C3)cc2)nc(Nc2ccc(F)cc2)n1 (stereo not given)
inactive: HCT-15 colon 32% | SNB-75 CNS 53.2% | SNB-19 CNS 34.5% | U251 CNS 27.5% | PC-3 prostate 31.3% | UACC-62 melanoma 25.6% | SK-MEL-28 melanoma 38.9% | EKVX NSCLC 43.3% | SN12C renal 47.1% | UO-31 renal 81.1% | TK-10 renal 79.6% | ACHN renal 73.8% | CAKI-1 renal 72.4% | A498 renal 76.5% | CCRF-CEM leukemia 14%
active: HT29 colon -41.4% | SK-MEL-5 melanoma -48.7% | LOX IMVI melanoma -56.4% | SK-MEL-2 melanoma -2.74% | MOLT-4 leukemia 7.27%

CCOC(=O)C(N=Nc1ccc(S(=O)(=O)N=C(N)N)cc1)C(C)=O (stereo not given)
inactive: HCT-15 colon 108% | HT29 colon 107% | SNB-75 CNS 74.3% | SNB-19 CNS 101% | U251 CNS 98.6% | PC-3 prostate 98.5% | SK-MEL-5 melanoma 102% | UACC-62 melanoma 99.2% | LOX IMVI melanoma 109% | SK-MEL-28 melanoma 109% | SK-MEL-2 melanoma 119% | EKVX NSCLC 111% | SN12C renal 101% | UO-31 renal 97.6% | TK-10 renal 88.6% | ACHN renal 98.2% | CAKI-1 renal 96.3% | A498 renal 102% | CCRF-CEM leukemia 101% | MOLT-4 leukemia 110%

Cn1cc(-c2cc(N)n3nc(-c4cn(C)c5ccc(Cl)cc45)cc3n2)c2ccccc21
inactive: HCT-15 colon 100% | HT29 colon 105% | SNB-75 CNS 89% | SNB-19 CNS 108% | U251 CNS 103% | PC-3 prostate 110% | SK-MEL-5 melanoma 98.5% | UACC-62 melanoma 98.2% | LOX IMVI melanoma 110% | SK-MEL-28 melanoma 97.4% | SK-MEL-2 melanoma 114% | EKVX NSCLC 104% | SN12C renal 108% | UO-31 renal 107% | TK-10 renal 79.3% | ACHN renal 100% | CAKI-1 renal 95.4% | A498 renal 101% | CCRF-CEM leukemia 115% | MOLT-4 leukemia 104%
